Source: PubChem BioAssay
A selection: hits, their analogues and other compounds. The true share with any hit is near 7%.
PLK1 PBD block – blocks phosphopeptide binding to human PLK1 polo-box domain; 360,000 compounds, 2.8% hits; P53350; Potency, µM, usual class: inhibitors; Plk1 PBD binding of FITC phosphopeptide, fluorescence polarization; AID 720504; note: series mostly up to about 57 µM; nearly all actives have a fitted effect of over 65% in size
HP1b chromo inh – blocks HP1-beta chromodomain binding to methylated histone tails. P83916. AlphaScreen HP1-beta / biotin-H3K9me3 peptide binding. 390,000 compounds, 0.56% hits. Potency, µM (titrated, usually from 114 µM), actives largely listed as inhibitors; note: nearly all actives have a fitted effect of over 70% in size
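Compound inhibition of the preformed complex between 50 nM HP1-beta and 50 nM biotinylated H3K9me3 peptide was read by AlphaScreen. Buffer was PBS pH 7.4 with 0.01% Tween-20. Incubations ran 30 min at room temperature, with 10 ug/mL donor/acceptor beads.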
BAZ2B inh – BAZ2B (human) inhibition. 360,000 compounds, 4.4% hits. AID 504333. AlphaScreen BAZ2B-H3K14Ac peptide displacement. Potency, µM (titrated, usually from 114 µM), hits mostly inhibitors; note: nearly all actives have a fitted effect of over 60% in size
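Complex of BAZ2B and biotin-H3K14Ac (50 nM apiece) forms over 30 min at RT, then faces library compounds up to 110 uM for another 30 min; AlphaScreen beads added, 20 min dark incubation, luminescence read.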
PI5P4Ka inh – inhibitors of human PI5P4K alpha. AID 652105. 330,000 compounds, 1.2% hits. PI5P4Kalpha enzyme, ADP-Glo luminescence, 60 min; active compounds read low. P48426. max response, %; active = max response of -50% or lower; inconclusive = between -30% and -50%; inactive = -30% or higher; note: value at the top dose of about 77 µM
Target sequence (P48426 whole entry, looked up): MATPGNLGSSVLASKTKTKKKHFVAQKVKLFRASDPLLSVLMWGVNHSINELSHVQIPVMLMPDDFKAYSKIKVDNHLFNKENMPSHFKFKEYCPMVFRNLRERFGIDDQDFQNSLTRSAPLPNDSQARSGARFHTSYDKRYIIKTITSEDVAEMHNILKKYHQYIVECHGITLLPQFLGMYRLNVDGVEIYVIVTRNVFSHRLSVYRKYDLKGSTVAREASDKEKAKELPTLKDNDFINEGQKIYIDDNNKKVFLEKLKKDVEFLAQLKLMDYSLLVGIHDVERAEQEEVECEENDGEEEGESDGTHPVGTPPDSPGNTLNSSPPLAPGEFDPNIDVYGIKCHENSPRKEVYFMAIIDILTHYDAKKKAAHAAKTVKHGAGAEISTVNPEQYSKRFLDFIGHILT
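ADP-Glo luminescence end-point after a 60 min room-temperature kinase reaction. PI5P4Kalpha and substrate in HEPES pH 7.4 buffer with EGTA, 0.1% CHAPS and 5% DMSO; ATP at 5 microM final.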
JMJD2A Tudor – JMJD2A Tudor domain (human) inhibition; Potency, µM (highest dose often 114 µM), hits mostly inhibitors; 390,000 compounds, 4.4% hits; AlphaScreen JMJD2A-Tudor / H3K4me3 peptide binding; AID 504339; note: nearly all actives have a fitted effect of over 50% in size
GCN5L2 inh – inhibitors of human GCN5L2 histone acetyltransferase | Potency, µM (highest dose often 58.9 µM), most hits filed as inhibitors | GCN5L2 HAT assay, ThioGlo1 CoA-SH fluorescence | AID 504327 | 390,000 compounds, 0.21% hits
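ThioGlo1-coupled HAT assay: 20nM GCN5L2, 70uM acetyl-CoA, 75uM H3(1-25) peptide, pH 7.5. Fluorescence read at 340/540nm at start and after 20 min at room temperature.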
A number is an active result; 0 = inactive; ? = inconclusive; - = not tested or not shown; [ ] = remark or other dose. Unless noted, calls come from the whole dose curve; as a rule, active = well fitted curve in the direction sought with a large enough effect; inconclusive = small, poorly fitted or top-dose-only effect, or another doubt; inactive = no such curve, though single readings can be large; an effect the other way counts as inactive or inconclusive.

SMILES	PLK1 PBD block	HP1b chromo inh	BAZ2B inh	PI5P4Ka inh	JMJD2A Tudor	GCN5L2 inh
CCn1c(C(=O)N2CCc3ccccc3C2)cc2oc3ccccc3c21	0	0	50µM	0	?	0
C#CCOCCOCCOCCNc1nc(N2CCN(C(=O)[C@H](CCCN=C(N)N)n3cc(C(N)[C@@H](C)CC)nn3)CC2)nc(N2CCN(C(=O)[C@H](CCC(=O)O)n3cc([C@@H](N)CO)nn3)CC2)n1 (some centres undefined)	0	0	-	0	25.1µM	0
COc1ccc(Nc2nc3ccccc3nc2NS(=O)(=O)c2cccs2)c(OC)c1	0	0	0	0	0	0
Cc1ccc(CNC(=O)c2nc(-c3ccc(Cl)cc3)n3c2CCCCC3)cc1	-	?	10µM	-	22µM	0
CN(Cc1ccc(C(F)(F)F)cc1)C(=O)[C@H]1O[C@@H](n2ccc(=O)[nH]c2=O)[C@H](O)[C@@H]1O	0	-	-	0	-	-
CCNS(=O)(=O)c1ccc(NC(=O)Cc2ccc(F)cc2)cc1	0	0	0	-	0	0
O=c1c(F)cn(C2CCCO2)c(=O)n1Cc1ccc(Cl)cc1 (centres undefined)	27µM	0	0	0	0	0
CN(C)CCCN(C(=O)c1ccc(S(=O)(=O)N2CCCCCC2)cc1)c1nc2cc3c(cc2s1)OCO3	0	-	-	0	-	-
COc1ccc(CCNC(=O)CCCc2nnc3n(C)c(=O)c4sccc4n23)cc1OC	0	0	?	0	0	0
COc1ccc(NC(=O)N(C)C[C@H]2Oc3ccc(NS(=O)(=O)c4c(C)noc4C)cc3C(=O)N([C@H](C)CO)C[C@@H]2C)cc1	0	0	-	0	0	0
CCC(CO)Oc1cc(NCc2cccnc2)c2ncn(C(C)C)c2c1 (centres undefined)	0	0	-	0	79µM	0
O=C(Nc1ccc(CN2CCCCC2)cc1)c1c(F)c(F)c(F)c(F)c1F	0	0	0	0	0	0
O=C(O)c1cc(NN=Nc2cccc([N+](=O)[O-])c2)cc([N+](=O)[O-])c1	0	0	?	?	0	0
CC(C)(C)Nc1nc(SCC(=O)Nc2ccccc2Cl)nc(N2CCOCC2)n1	0	0	79µM	0	0	0
O=C1CCc2cc(S(=O)(=O)Nc3cccc(Br)c3)ccc2N1	-	-	-	-	0	-
O=C(Nc1ccccc1)c1cc(C2CCCN(C(=O)OCc3ccccc3)C2)on1 (centres undefined)	0	-	-	0	-	-
CC(=O)Nc1ccc(S(=O)(=O)NCC(=O)OCC(=O)NNC(=O)c2ccccc2)cc1	0	0	0	0	0	0
CN1N/C(=C\c2ccccc2)N=C2C(=O)N(C)C(=O)N=C21	-	0	-	-	0	-
N#C/C(=C/c1ccc(OCc2ccc(C(=O)O)cc2)cc1)C(=O)Nc1ccccc1	?	0	79.4µM	0	25.1µM	0
O=C1NC[C@H](CCCCN2C[C@H](Cc3ccccc3)N(CCC3CCCCC3)C(=O)C2=O)N(CCc2ccc(O)cc2)C1=O	0	-	-	0	-	-
COCCNC(=S)Nc1ccc(N2CCOCC2)c(S(=O)(=O)Nc2ccc(Cl)cc2)c1	2.4µM	-	-	?	-	-
O=c1[nH]cnc2c1ncn2C1OC(CO)C(O)C1O (centres undefined)	0	0	-	0	0	0
CCOC(=O)c1ccc(S(=O)(=O)N2CCN(CC(O)COc3cccc(C(C)=O)c3)CC2)cc1 (centres undefined)	0	0	79µM	0	18µM	0
CCCCN(CCCC)CCNC(=O)c1cn(C)c2ccc(S(=O)(=O)N3CCOCC3)cc2c1=O	-	0	-	-	0	0
CCc1ccc([C@H]2C(C(=O)O)=C[C@@H](CC3CCCC3)N2S(=O)(=O)c2ccc(C)cc2)cc1	21.2µM	0	-	0	?	0
SMILES	PLK1 PBD block	HP1b chromo inh	BAZ2B inh	PI5P4Ka inh	JMJD2A Tudor	GCN5L2 inh
CC(C)c1cnc2c(c1SCC(=O)c1ccc(Cl)cc1)c(=O)n(C)c(=O)n2C	-	0	0	-	0	0
COc1ccc(CN2CCN(C(=O)c3ccco3)CC2)cc1OC	0	25.1µM	39.8µM	0	0[11.4 µM]	0
COc1ccc(NC(=S)Nc2ccc3nc(C)c(C)nc3c2)cc1	0	0	0	0	0	0
COc1cc(C(C[N+](=O)[O-])c2c(C)[nH]c3ccccc23)ccc1O (centres undefined)	?	0	40µM	0	?	0
CCOC(=O)C1=C(CBr)NC(=O)NC1C (centres undefined)	0	0	50µM	0	?	0
CCOc1ccc(CNC(=O)Cn2ccc3cc(S(=O)(=O)N4CCCCCC4)ccc32)cc1	0	0	0	0	0	0
